Read-out in experiment [1]: Monocyte Chemoattractant Protein-1 (MCP1), CCL2 (gene 6347)
In words: BSK_SAg_MCP1: BioMAP Diversity Plus: SAg Assay for Monocyte Chemoattractant Protein-1 (MCP1) Biomarker Activity (AID 2283090). The note with it: primary human HUVEC with PBMC; actives raise or lower the signal. Put shortly: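 MCP-1 levels in the endothelial–PBMC SAg co-culture were quantified by ELISA at 24 h post-dosing; both increases and decreases versus DMSO scored. Cytotoxicity monitored by SRB total protein in parallel cultures.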

Read-out in experiment [2]: E-selectin (Homo sapiens) (UniProt P16581)
In words: BSK_SAg_Eselectin: BioMAP Diversity Plus: SAg Assay for Eselectin Biomarker Activity (AID 2283091). The note with it: primary human HUVEC with PBMC; actives raise or lower the signal. Put shortly:
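Endpoint values derive from bidirectional fitting relative to DMSO, using ELISA-measured E-selectin in a human vascular co-culture (umbilical vein endothelium plus PBMC) sampled 24 h after dosing.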

Experiment [3] in a line: BSK_SAg_PBMCCytotoxicity: PBMC Cytotoxicity Assessment in the BioMAP Diversity Plus: SAg Assay (AID 2283093).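 Also: PBMC viability measured as Alamar Blue reduction fluorescence at 546/580 nm; fitted both ways against DMSO so a hit may be loss or gain of signal.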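 As to AC50: PBMC superantigen activated with SEB plus TSST-1 one hour after compound addition.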 The note with it: primary human HUVEC with PBMC. A digest of the protocol:
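HUVEC/PBMC co-culture; PBMC exposed to chemical 1 h before SEB and TSST-1 activation (20 ng/mL each), incubated 90 h, then Alamar Blue 6 h, fluorescence 546/580 nm. Bidirectional fit versus DMSO baseline.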

A short description of experiment [4]: BSK_SAg_Proliferation: Cell Proliferation Assessment in the BioMAP Diversity Plus: SAg Assay (AID 2283095).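 Also: relative cell number as total protein by SRB absorbance in sub-confluent culture.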 The note with it: primary human HUVEC with PBMC. Put shortly:
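Human umbilical vein endothelial cells co-cultured with peripheral blood mononuclear cells; total protein measured by sulforhodamine B staining (0.1% SRB after 10% TCA fixation), absorbance at 560 nm, at 96 h. Bidirectional fit against DMSO baseline.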

Experiment [5] can be described thus: BSK_SAg_SRB: Viability Assessment in the BioMAP Diversity Plus: SAg Assay (AID 2283096).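 Also: cells read one day after compound addition; hits may be either gain or loss of signal compared with DMSO.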 Particulars: primary human HUVEC with PBMC. Put shortly: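 Human umbilical vein endothelial cells co-cultured with PBMC, read 24 h after compound dosing. Total protein measured by sulforhodamine B staining (0.1% SRB after 10% TCA fixation, absorbance 560 nm); bidirectional fit versus DMSO baseline.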

Experiment [6] has as its target Cytochrome P450 2C19 (Homo sapiens) (UniProt P33261). The experiment can be described thus: NVS_ADME_hCYP2C19: NovaScreen (NVS) CYP450-related Enzyme Activity (ADME) Assay for human CYP2C19 (AID 2283113; active = hit-call score of the fitted dose curve at least 0.9, where 1 is the maximum;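 also: potency for inhibition seen as loss of fluorescent signal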). A digest of the protocol: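 Biochemical CYP2C19 inhibition screen: insect-cell recombinant protein plus fluorescent substrate, 1 h, fluorescence intensity. Acetonitrile defined baseline activity. Single 10 uM concentration in duplicate, with concentration-response follow-up for actives.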

Experiment [7] deals with human CYP2A6, CYP2A6 (gene 1548) (UniProt P11509). The experiment can be described thus: NVS_ADME_hCYP2A6: NovaScreen (NVS) CYP450-related Enzyme Activity (ADME) Assay for human CYP2A6 (AID 2283099; active = hit-call score of the fitted dose curve at least 0.9, where 1 is the maximum). A digest of the protocol:
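Loss of fluorescence signal relative to acetonitrile vehicle reported CYP2A6 inhibition in a cell-free system using insect-cell-derived enzyme. Readings were taken at 0.5 h; top concentration in follow-up dose series was 20 uM.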

Experiment [8] addresses human CYP2B6, CYP2B6 (gene 1555) (UniProt P20813). In words: NVS_ADME_hCYP2B6: NovaScreen (NVS) CYP450-related Enzyme Activity (ADME) Assay for human CYP2B6 (AID 2283101; active = hit-call score of the fitted dose curve at least 0.9, where 1 is the maximum). Put shortly: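 Cell-free recombinant enzyme assay with a fluorogenic substrate; fluorescence intensity read 1 hour after dosing. Loss of signal relative to acetonitrile negative control indicates inhibition. Primary screen run in duplicate at 10 uM, actives then tested in concentration series.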

Experiment [9] deals with human CYP1A2, CYP1A2 (gene 1544) (UniProt P05177). In words: NVS_ADME_hCYP1A2: NovaScreen (NVS) CYP450-related Enzyme Activity (ADME) Assay for human CYP1A2 (AID 2283102; active = hit-call score of the fitted dose curve at least 0.9, where 1 is the maximum;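 also: potency for inhibition since loss of fluorescence marks reduced CYP1A2 activity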). Put shortly: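 Inhibition scored as decrease in fluorescent product versus acetonitrile negative control. Enzyme: insect-cell recombinant human CYP1A2, substrate-specific, cell-free. Reading at 0.5 h; 10 uM duplicate initial screen with positive and negative controls on every plate.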
Sequence of human CYP1A2, CYP1A2 (gene 1544) (P05177 whole entry, looked up): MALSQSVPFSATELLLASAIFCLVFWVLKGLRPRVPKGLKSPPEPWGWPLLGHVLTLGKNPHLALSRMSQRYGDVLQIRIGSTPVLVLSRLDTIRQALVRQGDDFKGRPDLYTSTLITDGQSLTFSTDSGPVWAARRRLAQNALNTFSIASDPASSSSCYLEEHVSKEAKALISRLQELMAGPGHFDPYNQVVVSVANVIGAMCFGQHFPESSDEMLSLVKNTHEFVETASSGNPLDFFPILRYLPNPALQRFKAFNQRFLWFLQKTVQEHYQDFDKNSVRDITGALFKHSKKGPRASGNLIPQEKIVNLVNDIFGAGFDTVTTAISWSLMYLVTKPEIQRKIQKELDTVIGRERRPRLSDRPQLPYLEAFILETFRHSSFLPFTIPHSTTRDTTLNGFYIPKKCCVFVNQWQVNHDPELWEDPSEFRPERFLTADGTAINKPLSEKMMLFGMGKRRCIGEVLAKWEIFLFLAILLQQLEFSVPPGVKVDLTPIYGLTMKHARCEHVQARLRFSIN

Experiment [10] deals with human CYP4F12, CYP4F12 (gene 66002) (UniProt Q9HCS2). In words: NVS_ADME_hCYP4F12: NovaScreen (NVS) CYP450-related Enzyme Activity (ADME) Assay for human CYP4F12 (AID 2283111; active = hit-call score of the fitted dose curve at least 0.9, where 1 is the maximum). Put shortly:
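Cell-free fluorescence assay of recombinant human CYP4F12 activity on a specific substrate, read 0.5 h after dosing. Primary screen in duplicate at 10 uM, then concentration series for actives; loss of signal fitted against acetonitrile negative control.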

Read-out in experiment [11]: Interleukin-8 (IL8), CXCL8 (gene 3576)
The experiment can be described thus: BSK_SAg_IL8: BioMAP Diversity Plus: SAg Assay for Interleukin-8 (IL8) Biomarker Activity (AID 2283094). The note with it: primary human HUVEC with PBMC; actives raise or lower the signal. A digest of the protocol:
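Human umbilical vein endothelial cells co-cultured with peripheral blood mononuclear cells; IL-8 measured by ELISA 24 h after chemical dosing. Bidirectional concentration-response fitting used DMSO as negative control and activity baseline.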

The target of experiment [12] is human CYP2D6, CYP2D6 (gene 1565) (UniProt P10635). The experiment can be described thus: NVS_ADME_hCYP2D6: NovaScreen (NVS) CYP450-related Enzyme Activity (ADME) Assay for human CYP2D6 (AID 2283107; active = hit-call score of the fitted dose curve at least 0.9, where 1 is the maximum). Put shortly: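 Biochemical fluorescence assay, insect-cell-derived enzyme. Read at 1 h; inhibition taken from loss of signal against acetonitrile. Screened at 10 uM in duplicate, with concentration series for actives.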
Sequence of human CYP2D6, CYP2D6 (gene 1565) (P10635 whole entry, looked up): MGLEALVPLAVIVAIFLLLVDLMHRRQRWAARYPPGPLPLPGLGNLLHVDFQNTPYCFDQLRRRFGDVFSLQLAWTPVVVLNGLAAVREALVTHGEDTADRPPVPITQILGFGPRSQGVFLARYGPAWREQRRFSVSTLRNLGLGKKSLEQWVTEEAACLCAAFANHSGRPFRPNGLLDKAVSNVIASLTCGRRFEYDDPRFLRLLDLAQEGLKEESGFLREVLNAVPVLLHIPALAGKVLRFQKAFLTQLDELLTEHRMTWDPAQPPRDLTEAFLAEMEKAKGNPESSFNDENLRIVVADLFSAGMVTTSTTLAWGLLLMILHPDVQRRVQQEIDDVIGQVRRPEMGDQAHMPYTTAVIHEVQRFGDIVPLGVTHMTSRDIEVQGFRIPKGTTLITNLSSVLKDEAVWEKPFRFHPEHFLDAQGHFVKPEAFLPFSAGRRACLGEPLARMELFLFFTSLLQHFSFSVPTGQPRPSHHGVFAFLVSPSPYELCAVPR

Experiment [13] addresses human CYP2C9, CYP2C9 (gene 1559) (UniProt P11712). The experiment can be described thus: NVS_ADME_hCYP2C9: NovaScreen (NVS) CYP450-related Enzyme Activity (ADME) Assay for human CYP2C9 (AID 2283108; active = hit-call score of the fitted dose curve at least 0.9, where 1 is the maximum). Put shortly:
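Recombinant human CYP2C9 expressed in SF9 cells, fluorogenic substrate, fluorescence read 0.75 h after dosing. Chemicals first run in duplicate at 10 uM, with actives followed in concentration series; loss of signal versus acetonitrile baseline.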

The target in experiment [14] is Cytochrome P450 3A4 (Homo sapiens) (UniProt P08684). In words: NVS_ADME_hCYP3A4: NovaScreen (NVS) CYP450-related Enzyme Activity (ADME) Assay for human CYP3A4 (AID 2283110; active = hit-call score of the fitted dose curve at least 0.9, where 1 is the maximum). A digest of the protocol: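 Cell-free recombinant enzyme expressed in insect cells; fluorescent substrate turnover read after 0.33 h, acetonitrile as negative control. Primary screen in duplicate at 10 uM, actives then tested in concentration series.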
Sequence of Cytochrome P450 3A4 (Homo sapiens) (P08684 whole entry, looked up): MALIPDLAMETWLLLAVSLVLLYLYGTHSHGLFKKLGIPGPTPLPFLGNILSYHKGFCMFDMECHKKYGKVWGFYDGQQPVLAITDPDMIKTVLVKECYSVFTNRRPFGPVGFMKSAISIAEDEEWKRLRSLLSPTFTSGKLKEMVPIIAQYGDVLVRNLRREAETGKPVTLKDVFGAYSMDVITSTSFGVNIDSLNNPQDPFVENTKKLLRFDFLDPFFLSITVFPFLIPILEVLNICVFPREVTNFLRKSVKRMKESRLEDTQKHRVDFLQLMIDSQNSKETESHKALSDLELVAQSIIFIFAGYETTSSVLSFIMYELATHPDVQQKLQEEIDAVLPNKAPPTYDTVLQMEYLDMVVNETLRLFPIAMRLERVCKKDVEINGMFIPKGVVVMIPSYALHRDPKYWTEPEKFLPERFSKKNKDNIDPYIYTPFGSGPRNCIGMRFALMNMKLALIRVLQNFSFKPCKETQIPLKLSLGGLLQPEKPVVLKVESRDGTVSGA

Here are results for eleven molecules from PubChem BioAssay (EPA / NIEHS).

Records with an inconclusive call do not appear. The source made the active and inactive calls. The calls were made as follows, unless noted: active = hit-call score of the fitted dose curve at least 0.9, where 1 is the maximum; inactive = score below 0.9.

Sequence of human CYP2C9, CYP2C9 (gene 1559) (P11712 whole entry, looked up): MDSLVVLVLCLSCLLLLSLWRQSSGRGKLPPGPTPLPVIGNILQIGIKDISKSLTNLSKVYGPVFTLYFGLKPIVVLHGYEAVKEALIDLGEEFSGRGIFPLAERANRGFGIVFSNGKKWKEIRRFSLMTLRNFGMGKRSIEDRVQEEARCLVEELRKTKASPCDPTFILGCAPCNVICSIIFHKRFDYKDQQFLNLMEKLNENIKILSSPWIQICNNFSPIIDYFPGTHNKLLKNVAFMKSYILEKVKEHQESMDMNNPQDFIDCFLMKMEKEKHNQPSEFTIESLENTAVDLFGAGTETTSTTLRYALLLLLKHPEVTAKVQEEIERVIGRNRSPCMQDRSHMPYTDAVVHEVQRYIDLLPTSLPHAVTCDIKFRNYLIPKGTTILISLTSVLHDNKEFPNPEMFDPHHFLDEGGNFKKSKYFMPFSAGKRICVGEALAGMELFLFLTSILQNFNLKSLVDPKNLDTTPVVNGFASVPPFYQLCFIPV
Sequence of E-selectin (Homo sapiens) (P16581 whole entry, looked up): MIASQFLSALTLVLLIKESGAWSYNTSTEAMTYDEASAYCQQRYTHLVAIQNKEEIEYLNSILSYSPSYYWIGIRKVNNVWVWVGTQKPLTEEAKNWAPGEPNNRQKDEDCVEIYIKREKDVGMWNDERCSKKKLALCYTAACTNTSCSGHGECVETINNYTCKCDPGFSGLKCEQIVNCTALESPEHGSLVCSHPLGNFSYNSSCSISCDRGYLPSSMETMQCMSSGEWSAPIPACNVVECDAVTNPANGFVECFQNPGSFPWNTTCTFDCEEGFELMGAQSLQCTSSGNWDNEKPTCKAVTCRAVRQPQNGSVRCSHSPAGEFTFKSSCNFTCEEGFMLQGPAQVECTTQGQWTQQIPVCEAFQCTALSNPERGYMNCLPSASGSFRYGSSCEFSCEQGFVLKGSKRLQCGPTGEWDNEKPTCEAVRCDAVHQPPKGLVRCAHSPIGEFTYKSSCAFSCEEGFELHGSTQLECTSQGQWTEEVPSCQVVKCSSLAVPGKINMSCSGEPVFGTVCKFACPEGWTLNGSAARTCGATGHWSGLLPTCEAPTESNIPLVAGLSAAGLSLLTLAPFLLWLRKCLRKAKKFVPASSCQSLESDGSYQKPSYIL
Sequence of human CYP2A6, CYP2A6 (gene 1548) (P11509 whole entry, looked up): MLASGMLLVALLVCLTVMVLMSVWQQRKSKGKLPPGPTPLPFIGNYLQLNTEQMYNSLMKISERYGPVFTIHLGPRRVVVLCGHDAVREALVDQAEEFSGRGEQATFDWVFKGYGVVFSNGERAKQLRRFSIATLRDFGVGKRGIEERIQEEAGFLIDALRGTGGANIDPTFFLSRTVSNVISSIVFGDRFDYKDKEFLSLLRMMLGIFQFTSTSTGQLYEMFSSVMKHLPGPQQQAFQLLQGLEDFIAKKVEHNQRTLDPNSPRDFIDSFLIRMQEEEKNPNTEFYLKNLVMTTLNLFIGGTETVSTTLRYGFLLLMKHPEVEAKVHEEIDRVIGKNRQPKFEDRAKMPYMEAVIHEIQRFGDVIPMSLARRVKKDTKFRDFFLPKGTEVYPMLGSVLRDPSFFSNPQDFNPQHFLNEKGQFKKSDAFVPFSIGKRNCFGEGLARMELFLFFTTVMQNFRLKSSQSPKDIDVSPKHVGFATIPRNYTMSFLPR
Sequence of human CYP4F12, CYP4F12 (gene 66002) (Q9HCS2 whole entry, looked up): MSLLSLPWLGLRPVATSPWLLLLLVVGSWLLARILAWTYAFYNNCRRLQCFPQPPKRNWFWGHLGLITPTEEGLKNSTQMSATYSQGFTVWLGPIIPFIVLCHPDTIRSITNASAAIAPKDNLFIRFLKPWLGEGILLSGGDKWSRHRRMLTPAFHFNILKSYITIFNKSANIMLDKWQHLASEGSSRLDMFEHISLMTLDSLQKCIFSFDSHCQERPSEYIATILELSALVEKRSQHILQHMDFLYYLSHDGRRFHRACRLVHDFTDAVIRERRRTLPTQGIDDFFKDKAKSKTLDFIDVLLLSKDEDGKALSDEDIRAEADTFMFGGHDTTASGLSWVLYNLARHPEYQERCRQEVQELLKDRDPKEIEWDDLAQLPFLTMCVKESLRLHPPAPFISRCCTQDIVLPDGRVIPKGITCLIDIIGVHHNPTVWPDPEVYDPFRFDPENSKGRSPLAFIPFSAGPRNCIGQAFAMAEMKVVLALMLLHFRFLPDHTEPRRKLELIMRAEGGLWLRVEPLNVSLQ
Sequence of human CYP2B6, CYP2B6 (gene 1555) (P20813 whole entry, looked up): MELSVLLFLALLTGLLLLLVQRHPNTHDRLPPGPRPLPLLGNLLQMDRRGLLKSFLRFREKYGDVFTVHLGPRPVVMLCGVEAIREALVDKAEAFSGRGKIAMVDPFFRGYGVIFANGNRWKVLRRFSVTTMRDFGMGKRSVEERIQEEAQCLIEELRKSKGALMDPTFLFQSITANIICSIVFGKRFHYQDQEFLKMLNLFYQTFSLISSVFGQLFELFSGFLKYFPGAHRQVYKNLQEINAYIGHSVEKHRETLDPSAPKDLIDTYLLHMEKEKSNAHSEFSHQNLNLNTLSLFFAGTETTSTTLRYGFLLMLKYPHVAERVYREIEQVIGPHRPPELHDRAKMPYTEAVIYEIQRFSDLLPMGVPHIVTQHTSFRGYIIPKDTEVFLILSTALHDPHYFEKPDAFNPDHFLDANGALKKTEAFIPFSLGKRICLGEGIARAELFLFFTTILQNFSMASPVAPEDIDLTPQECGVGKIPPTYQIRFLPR

As for `O=S1(=O)OCC2C(CO1)C1(Cl)C(Cl)=C(Cl)C2(Cl)C1(Cl)Cl` (configuration not stated), the outcome in experiment [1], in experiment [2], in experiment [3], in experiment [4] and in experiment [5] was inactive. For the same molecule, in experiment [6], the half-maximal activity concentration (AC50) (usually the concentration at which the activity in the assay is half-maximal) is 2.43 µM (active).
As to `Nc1ccc2ccccc2c1`, the result in experiment [1], in [3], in experiment [4], in [5] and in experiment [7] was inactive. Besides, the AC50 in experiment [2] is 4.16 µM (active); in experiment [8], 1.45 µM (active); in [9] it was 7.68 µM (active); in experiment [6], 2.58 µM (active).
Take `CCC1(c2ccccc2)C(=O)N=C(O)NC1=O` (configuration not stated): the outcome in experiment [1], in [2], in experiment [3], in [4], in experiment [5] and in experiment [10] was inactive.
For `COP(N)(=S)OC`, the outcome in experiment [1], in experiment [2], in experiment [3], in [4] and in experiment [5] was inactive.
As for `CC(C)Nc1ccc(Nc2ccccc2)cc1`, the AC50 is 6.2 µM (active) in [1]; 5.98 µM (active) in experiment [2]; 0.016 µM (active) in [3]; 5.34 µM (active) in experiment [11]; 0.0375 µM (active) in [4]; 14.1 µM (active) in experiment [5]. In addition, the AC50 in experiment [13] is 2.66 µM (active); in experiment [6], 3.42 µM (active). Further, the outcome in [12] was inactive.
For `ClC(Cl)c1ccccc1`, the outcome in [1], in experiment [2], in experiment [3], in [4] and in experiment [5] was inactive.
With `CC(C)(C)OOC(C)(C)C`, the outcome in experiment [1], in experiment [2], in experiment [3], in [4] and in experiment [5] was inactive.
In the case of `Cc1ccc2c(c1N)C(=O)c1ccccc1C2=O`, the outcome in [1], in [2], in experiment [3], in experiment [4], in experiment [5] and in experiment [14] was inactive. The AC50 in experiment [12] was 5 µM (active); in [13] it was 0.0118 µM (active); in experiment [6], 3.02 µM (active).
In the case of `O=C(O)C1C(C(=O)O)C2(Cl)C(Cl)=C(Cl)C1(Cl)C2(Cl)Cl` (configuration not stated), the result in experiment [1], in experiment [2], in experiment [3], in [4], in experiment [5] and in [7] was inactive.
Regarding `CCOP(=S)(OCC)SCn1nnc2ccccc2c1=O`, the result in [1], in experiment [3], in experiment [4] and in [5] was inactive. Also, the AC50 was 15.9 µM (active) in [2], 1.43 µM (active) in experiment [13] and 3.57 µM (active) in experiment [6].
For `O=C(O)C(F)(OC(F)(F)C(F)(F)C(F)(F)F)C(F)(F)F` (configuration not stated), the outcome in [1], in [2], in experiment [3], in experiment [4] and in experiment [5] was inactive.
